Some test systems named below: T-47D breast; BT-549 breast; MDA-MB-435 melanoma; SW-620 colon; MCF7 breast; HCT-116 colon; HCC-2998 colon; KM12 colon.
Common to all, as to assay: NCI-60 one-dose screen, 48 h (100 = growth as untreated, 0 = no growth, -100 = all killed)
Common to all, as to conditions: 10 µM

This is part of a sample that, as a whole, favours compounds with a hit. Of some 83,000 tested, about 20% had one in any assay.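 48-hour exposure, single concentration, 96-well plates; percent growth endpoint where 0 means no net growth. Active: below 10.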 A number with no mark means an inactive call. Calls of active or inactive are those of the source.

In the case of `C=CCN(CC=C)C(=O)[C@H](CC)[C@@H]1CC[C@@H](C)[C@@H]([C@H](C)[C@@H](O)[C@@H](C)C(=O)[C@H](CC)C2O[C@]3(C=C[C@@H](O)[C@]4(CC[C@@](C)([C@H]5CC[C@](O)(CC)[C@H](C)O5)O4)O3)[C@H](C)C[C@@H]2C)O1` (stereo not given in full), the growth was 9.12% (active) in the assay on T-47D breast; 27.3% in the assay on BT-549 breast; 6% (active) in the assay with MDA-MB-435 melanoma; 12.3% in the assay on SW-620 colon; 1.92% (active) in the assay on MCF7 breast; 9.64% (active) with HCT-116 colon. Further, the growth is 12.6% in the assay with HCC-2998 colon and 27.5% in the assay on KM12 colon.
Regarding `O=C1/C=C/[C@@H](O)[C@@H]2C[C@@H](O)C[C@H]2/C=C/CCC[C@H](CCc2ccc(C(F)(F)F)cc2)O1`, the growth with T-47D breast is -32.2% (active); with BT-549 breast, 4.5% (active); with MDA-MB-435 melanoma, 7.3% (active); with SW-620 colon, -1.3% (active); with MCF7 breast, -17.5% (active); in the assay on HCT-116 colon it was -45.8% (active). Further, the growth was -11.5% (active) with HCC-2998 colon and -6.74% (active) with KM12 colon.
Consider `CCCc1nc(C(C)(C)O)c(C(=O)O)n1Cc1ccc(-c2ccccc2-c2nn[nH]n2)cc1`, for which the growth was 82.1% in the assay on T-47D breast; 103% in the assay with BT-549 breast; 106% in the assay with MDA-MB-435 melanoma; 98.6% in the assay on SW-620 colon; 98.9% in the assay with MCF7 breast; 106% in the assay on HCT-116 colon. The figures for the growth in the assay on HCC-2998 colon and in the assay on KM12 colon were 110% and 120%, respectively.
For the compound `CC(=O)C1CCC2C3CC=C4CC(SC(=N)N)CCC4(C)C3CCC12C` (stereo not given), the growth was 40.9% in the assay on T-47D breast; 76.4% in the assay on BT-549 breast; 9.68% (active) with MDA-MB-435 melanoma; -75.2% (active) in the assay with SW-620 colon; -2.29% (active) in the assay with MCF7 breast; 1.01% (active) in the assay on HCT-116 colon. Also, the growth in the assay with HCC-2998 colon is -52.3% (active); in the assay on KM12 colon it was 31.8%.
As to `O=C(Nc1ccccc1)Nc1ncnc2c1ncn2-c1ccccc1`, the growth in the assay with T-47D breast is 51.3%; in the assay on BT-549 breast, 89.4%; with MDA-MB-435 melanoma, 84.8%; with SW-620 colon, 94%; in the assay on MCF7 breast it was 78.9%; in the assay on HCT-116 colon, 29.2%. The results for the growth in the assay on HCC-2998 colon and in the assay with KM12 colon were 92.6% and 87.4%, respectively.
Consider `COc1cc(N)c2ncccc2c1SC`, for which the growth with T-47D breast was 93.1%; in the assay on BT-549 breast it was 102%; in the assay with MDA-MB-435 melanoma, 110%; in the assay on SW-620 colon, 104%; with MCF7 breast, 104%; with HCT-116 colon, 99.3%. The growth in the assay with HCC-2998 colon and in the assay on KM12 colon was 102% throughout.
Consider `COc1ccc(N=Nc2cc(OC)c(OC)c(OC)c2)cc1`, for which the growth in the assay with T-47D breast is 58.8%; with BT-549 breast, 89.7%; with MDA-MB-435 melanoma, 67.6%; in the assay with SW-620 colon, 79.8%; in the assay on MCF7 breast it was 63.6%; in the assay on HCT-116 colon, 80.5%. The growth with HCC-2998 colon was 81.4%; with KM12 colon, 81.7%.
In the case of `CCOC(=O)c1cc(C(=O)c2cc(OC)c(OC)c(OC)c2)n2c1ccc1c3cccnc3ccc12`, the growth was 50.7% in the assay with T-47D breast; 68.9% in the assay on BT-549 breast; 8.8% (active) in the assay on MDA-MB-435 melanoma; 23.6% in the assay on SW-620 colon; 28.8% with MCF7 breast; 21.6% in the assay with HCT-116 colon. The growth in the assay on HCC-2998 colon was 81.9%; with KM12 colon it was 41.5%.
As to `CC(C)C[C@H](NC(=O)Cn1cccc(CNC(=O)c2ccccc2)c1=O)B(O)O`, the growth in the assay on T-47D breast was -18.5% (active); in the assay on BT-549 breast it was 24.1%; in the assay with MDA-MB-435 melanoma, -54.5% (active); with SW-620 colon, 6.53% (active); in the assay on MCF7 breast it was 30.2%; in the assay with HCT-116 colon, 2.43% (active). The growth in the assay on HCC-2998 colon is -34.8% (active); in the assay on KM12 colon, -12.5% (active).
For `CCN(CC)CCOC(=O)c1cc(OCc2ccccc2)c(OCc2ccccc2)c(OCc2ccccc2)c1`, the growth is 66.8% with T-47D breast; 86.8% in the assay with BT-549 breast; 74.7% in the assay on MDA-MB-435 melanoma; 19.7% with SW-620 colon; 8.2% (active) with MCF7 breast; 24% in the assay on HCT-116 colon. The values for the growth with HCC-2998 colon and in the assay with KM12 colon were 53.8% and 40.7%, respectively.
For the compound `CN1CCN(C2=Nc3ccccc3Oc3ccc(Cl)cc32)CC1`, the growth was 81.3% with T-47D breast; 111% with BT-549 breast; 96.9% in the assay with MDA-MB-435 melanoma; 96.2% in the assay with SW-620 colon; 97.4% in the assay on MCF7 breast; 92.4% in the assay with HCT-116 colon. Also, the growth with HCC-2998 colon was 116%; with KM12 colon it was 102%.
In the case of `O=C(/C=C/c1cccc(B(O)O)c1)c1cccc(B(O)O)c1`, the growth was 11.1% in the assay on T-47D breast; -91% (active) in the assay on BT-549 breast; 0.799% (active) in the assay with MDA-MB-435 melanoma; -41.3% (active) in the assay on SW-620 colon; 0.092% (active) in the assay with MCF7 breast; -88.3% (active) in the assay with HCT-116 colon. Further, the growth in the assay with HCC-2998 colon was -86.4% (active); in the assay on KM12 colon, -64.4% (active).
With `CCN1C(=O)CC(SC2CC(=O)N(CC)C2=O)C1=O` (stereo not given), the growth in the assay on T-47D breast was 102%; in the assay on BT-549 breast, 101%; in the assay on MDA-MB-435 melanoma, 104%; in the assay with SW-620 colon it was 108%; in the assay with MCF7 breast, 103%; in the assay with HCT-116 colon, 104%. Moreover, the growth was 97.6% in the assay on HCC-2998 colon and 104% with KM12 colon.
In the case of `C[C@H]1[C@H](OC(=O)CCC(=O)O)O[C@@H]2O[C@]3(C)CC[C@H]4[C@H](C)CC[C@@H]1[C@@]24OO3`, the growth is 31.3% in the assay with T-47D breast; 37.9% in the assay on BT-549 breast; 9.74% (active) with MDA-MB-435 melanoma; 30.6% with SW-620 colon; 28.4% in the assay with MCF7 breast; 14.1% in the assay with HCT-116 colon. The growth in the assay on HCC-2998 colon is 48.1%; in the assay with KM12 colon it was 27.1%.
For the compound `COc1ccc(NC(=O)C2CC3C=CC2C3)c([N+](=O)[O-])c1` (stereo not given), the growth in the assay with T-47D breast is 98.1%; in the assay with BT-549 breast it was 139%; with MDA-MB-435 melanoma it was 102%; in the assay with SW-620 colon it was 110%; with MCF7 breast, 101%; in the assay with HCT-116 colon, 120%. Also, the growth in the assay with HCC-2998 colon is 103%; in the assay on KM12 colon, 105%.

The record behind these values is PubChem BioAssay (NCI).
